# Columns and labels:
# Test in all cases: DAPPL (digital affinity profiling via proximity ligation, sequencing); 10 mM Tris-HCl pH 7.5, 50 mM NaCl, 1 mM DTT, 4% glycerol, room temperature, 30 min; GST-TFs on glutathione beads, 16-mer random dsDNA library, 0.1% formaldehyde crosslink after washing; high values mean tight binding
# [1] = biological target: T1, FLI1 (Homo sapiens, UniProt Q01543 1-452); details: protein: recombinant; tags: N-terminal GST; dsDNA, one strand shown
# T1 sequence: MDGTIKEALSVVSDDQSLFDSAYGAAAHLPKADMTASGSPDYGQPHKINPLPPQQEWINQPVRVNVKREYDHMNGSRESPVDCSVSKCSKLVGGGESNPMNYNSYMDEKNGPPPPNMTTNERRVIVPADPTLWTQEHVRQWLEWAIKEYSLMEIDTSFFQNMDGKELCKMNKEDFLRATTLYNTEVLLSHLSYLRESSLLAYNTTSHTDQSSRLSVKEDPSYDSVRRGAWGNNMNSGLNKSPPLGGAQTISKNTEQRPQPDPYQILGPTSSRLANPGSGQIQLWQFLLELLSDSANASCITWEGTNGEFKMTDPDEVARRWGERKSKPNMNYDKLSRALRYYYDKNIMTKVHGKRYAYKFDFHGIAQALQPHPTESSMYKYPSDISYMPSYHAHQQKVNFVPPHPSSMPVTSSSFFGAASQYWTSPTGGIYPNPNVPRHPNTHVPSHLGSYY
# Procedure, shortened: (§1)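 After expression in yeast as GST fusions, human transcription factors were bound to glutathione beads, DNA-barcoded and mixed with a tag-only sample. The pools were incubated with 200 nmole of a 16-mer random double-stranded DNA library in Tris/NaCl/DTT/glycerol buffer (30 min, room temperature), washed and crosslinked with 0.1% formaldehyde. Proximity ligation with BsaI/T4 ligase ran for 1 h at 37 °C, before PCR amplification and sequencing on an Illumina NextSeq500. Binding signal is a hexamer's read frequency for a factor divided by its frequency for the tag-only sample.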
# [2] = biological target: T2, ELK1 (Homo sapiens, UniProt P19419 1-428); details: protein: recombinant; tags: N-terminal GST; dsDNA, one strand shown
# T2 sequence: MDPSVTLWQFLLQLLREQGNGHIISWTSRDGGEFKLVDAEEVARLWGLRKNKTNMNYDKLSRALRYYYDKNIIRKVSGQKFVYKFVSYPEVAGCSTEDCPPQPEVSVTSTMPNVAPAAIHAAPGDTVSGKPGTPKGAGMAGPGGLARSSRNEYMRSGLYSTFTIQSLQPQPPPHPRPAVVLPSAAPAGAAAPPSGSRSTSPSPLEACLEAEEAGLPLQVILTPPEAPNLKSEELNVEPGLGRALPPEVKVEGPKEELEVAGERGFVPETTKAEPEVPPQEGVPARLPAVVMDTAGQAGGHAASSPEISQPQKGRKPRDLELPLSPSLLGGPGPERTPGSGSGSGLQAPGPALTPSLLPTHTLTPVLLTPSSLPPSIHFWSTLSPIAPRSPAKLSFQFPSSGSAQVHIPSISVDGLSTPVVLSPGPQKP
# Procedure, shortened: as §1
# [3] = biological target: T3, GABPA (Homo sapiens, UniProt Q06546 1-454); details: protein: recombinant; tags: N-terminal GST; dsDNA, one strand shown
# T3 sequence: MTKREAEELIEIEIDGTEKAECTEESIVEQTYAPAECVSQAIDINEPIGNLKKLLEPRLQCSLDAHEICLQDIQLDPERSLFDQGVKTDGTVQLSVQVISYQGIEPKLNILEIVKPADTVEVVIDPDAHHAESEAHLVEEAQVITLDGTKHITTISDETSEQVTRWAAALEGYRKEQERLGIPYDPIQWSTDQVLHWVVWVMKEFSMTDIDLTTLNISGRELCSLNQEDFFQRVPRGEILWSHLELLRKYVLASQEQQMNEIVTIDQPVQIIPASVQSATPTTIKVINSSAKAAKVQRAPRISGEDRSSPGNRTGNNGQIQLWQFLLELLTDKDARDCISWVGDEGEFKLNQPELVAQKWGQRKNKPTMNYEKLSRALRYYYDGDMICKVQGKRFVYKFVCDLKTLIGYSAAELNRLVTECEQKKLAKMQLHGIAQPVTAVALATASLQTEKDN
# Procedure, shortened: as §1
# [4] = biological target: T4, ERG (Homo sapiens, UniProt P11308 1-479); details: protein: recombinant; tags: N-terminal GST; dsDNA, one strand shown
# T4 sequence: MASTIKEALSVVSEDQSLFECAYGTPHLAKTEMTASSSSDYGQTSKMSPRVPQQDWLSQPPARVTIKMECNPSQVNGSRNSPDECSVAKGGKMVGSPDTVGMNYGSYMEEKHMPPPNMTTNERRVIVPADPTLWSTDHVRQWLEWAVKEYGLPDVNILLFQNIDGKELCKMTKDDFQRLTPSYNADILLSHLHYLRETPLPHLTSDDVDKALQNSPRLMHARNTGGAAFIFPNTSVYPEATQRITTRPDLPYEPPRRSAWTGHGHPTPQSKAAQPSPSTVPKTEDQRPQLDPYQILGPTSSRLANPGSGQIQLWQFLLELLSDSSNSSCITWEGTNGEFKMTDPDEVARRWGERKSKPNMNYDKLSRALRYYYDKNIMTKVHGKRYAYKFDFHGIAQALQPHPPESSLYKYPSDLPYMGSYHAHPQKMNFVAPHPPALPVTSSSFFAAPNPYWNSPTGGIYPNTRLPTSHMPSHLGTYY
# Procedure, shortened: as §1
# [5] = biological target: ELF1 (Homo sapiens, UniProt P32519 1-619); details: protein: recombinant; tags: N-terminal GST; dsDNA, one strand shown
# Procedure, shortened: as §1
# [6] = biological target: T5, EHF (Homo sapiens, UniProt Q9NZC4 1-300); details: protein: recombinant; tags: N-terminal GST; dsDNA, one strand shown
# T5 sequence: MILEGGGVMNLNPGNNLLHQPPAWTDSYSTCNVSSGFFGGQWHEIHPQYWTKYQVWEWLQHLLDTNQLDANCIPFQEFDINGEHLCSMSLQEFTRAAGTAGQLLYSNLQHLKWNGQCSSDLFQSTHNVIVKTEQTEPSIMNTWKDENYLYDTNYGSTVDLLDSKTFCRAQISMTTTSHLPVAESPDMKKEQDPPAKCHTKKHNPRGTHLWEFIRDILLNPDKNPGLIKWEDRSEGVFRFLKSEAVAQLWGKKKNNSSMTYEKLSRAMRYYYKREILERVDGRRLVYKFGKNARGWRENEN
# Procedure, shortened: as §1
# [7] = biological target: SPI1 (Homo sapiens, UniProt P17947 1-270); details: protein: recombinant; tags: N-terminal GST; dsDNA, one strand shown
# Procedure, shortened: as §1
# [8] = biological target: SPIB (Homo sapiens, UniProt Q01892 1-262); details: protein: recombinant; tags: N-terminal GST; dsDNA, one strand shown
# Procedure, shortened: as §1
# [9] = biological target: T6, ELK3 (Homo sapiens, UniProt P41970 1-407); details: protein: recombinant; tags: N-terminal GST; dsDNA, one strand shown
# T6 sequence: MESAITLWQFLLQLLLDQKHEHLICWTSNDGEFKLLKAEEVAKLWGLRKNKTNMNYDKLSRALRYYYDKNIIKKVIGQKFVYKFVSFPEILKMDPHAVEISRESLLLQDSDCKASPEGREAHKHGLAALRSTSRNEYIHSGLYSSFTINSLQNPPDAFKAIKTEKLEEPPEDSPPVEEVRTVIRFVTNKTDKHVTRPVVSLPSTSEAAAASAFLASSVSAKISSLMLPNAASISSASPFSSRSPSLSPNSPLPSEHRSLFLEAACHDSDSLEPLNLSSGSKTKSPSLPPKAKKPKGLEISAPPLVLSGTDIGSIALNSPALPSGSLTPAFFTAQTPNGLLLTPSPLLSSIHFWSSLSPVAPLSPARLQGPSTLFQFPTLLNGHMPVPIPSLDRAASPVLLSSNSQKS
# Procedure, shortened: as §1
# [10] = biological target: T7, FEV (Homo sapiens, UniProt Q99581 1-238); details: protein: recombinant; tags: N-terminal GST; dsDNA, one strand shown
# T7 sequence: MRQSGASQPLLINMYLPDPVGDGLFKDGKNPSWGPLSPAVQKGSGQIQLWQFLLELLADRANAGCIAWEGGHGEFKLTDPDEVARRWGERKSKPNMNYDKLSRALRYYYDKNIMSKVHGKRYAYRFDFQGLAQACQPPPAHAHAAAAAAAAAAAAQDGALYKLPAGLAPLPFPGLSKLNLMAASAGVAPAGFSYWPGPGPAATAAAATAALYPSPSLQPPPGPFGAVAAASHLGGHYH
# Procedure, shortened: as §1
# [11] = biological target: ETV5 (Homo sapiens, UniProt P41161 1-510); details: protein: recombinant; tags: N-terminal GST; dsDNA, one strand shown
# Procedure, shortened: as §1
# [12] = biological target: HSF1 (Homo sapiens, UniProt Q00613 1-529); details: protein: recombinant; tags: N-terminal GST; chain copies: 3; dsDNA, one strand shown
# Procedure, shortened: as §1
# [13] = biological target: T8, SPIC (Homo sapiens, UniProt Q8N5J4 1-248); details: protein: recombinant; tags: N-terminal GST; dsDNA, one strand shown
# T8 sequence: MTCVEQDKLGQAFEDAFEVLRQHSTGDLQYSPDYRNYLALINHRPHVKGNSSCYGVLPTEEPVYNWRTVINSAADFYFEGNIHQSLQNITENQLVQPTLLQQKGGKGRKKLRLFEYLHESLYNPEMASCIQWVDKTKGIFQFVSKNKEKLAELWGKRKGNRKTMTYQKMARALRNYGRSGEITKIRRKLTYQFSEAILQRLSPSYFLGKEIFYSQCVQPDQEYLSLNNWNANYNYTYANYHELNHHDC
# Procedure, shortened: as §1
# [14] = biological target: ELF4 (Homo sapiens, UniProt Q99607 1-663); details: protein: recombinant; tags: N-terminal GST; dsDNA, one strand shown
# Procedure, shortened: as §1
# [15] = biological target: T9, ELK4 (Homo sapiens, UniProt P28324-2 1-405); details: protein: recombinant; tags: N-terminal GST; dsDNA, one strand shown
# T9 sequence: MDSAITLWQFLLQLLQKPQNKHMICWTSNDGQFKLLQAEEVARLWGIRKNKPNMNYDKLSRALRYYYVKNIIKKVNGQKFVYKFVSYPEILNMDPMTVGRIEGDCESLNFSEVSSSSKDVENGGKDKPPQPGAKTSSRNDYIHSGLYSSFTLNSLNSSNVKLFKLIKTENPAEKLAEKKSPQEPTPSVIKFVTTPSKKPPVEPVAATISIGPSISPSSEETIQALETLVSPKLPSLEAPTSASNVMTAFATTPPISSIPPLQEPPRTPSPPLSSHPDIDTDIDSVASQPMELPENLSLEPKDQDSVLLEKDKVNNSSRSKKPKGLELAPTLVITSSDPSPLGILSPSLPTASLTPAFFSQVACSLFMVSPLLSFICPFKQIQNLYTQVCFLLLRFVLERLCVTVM
# Procedure, shortened: as §1
# [16] = biological target: T10, ETV2 (Homo sapiens, UniProt O00321 1-342); details: protein: recombinant; tags: N-terminal GST; dsDNA, one strand shown
# T10 sequence: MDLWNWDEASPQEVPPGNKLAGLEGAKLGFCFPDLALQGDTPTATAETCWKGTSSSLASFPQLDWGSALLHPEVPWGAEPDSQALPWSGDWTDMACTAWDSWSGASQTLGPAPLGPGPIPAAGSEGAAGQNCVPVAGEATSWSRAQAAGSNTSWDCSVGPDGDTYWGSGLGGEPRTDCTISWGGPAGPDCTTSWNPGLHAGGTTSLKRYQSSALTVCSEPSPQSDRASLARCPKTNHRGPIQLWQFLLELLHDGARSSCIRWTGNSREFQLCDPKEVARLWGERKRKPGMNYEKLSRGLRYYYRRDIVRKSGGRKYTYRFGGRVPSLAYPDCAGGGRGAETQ
# Procedure, shortened: as §1
# [17] = biological target: T11, ELF3 (Homo sapiens, UniProt P78545 1-371); details: protein: recombinant; tags: N-terminal GST; dsDNA, one strand shown
# T11 sequence: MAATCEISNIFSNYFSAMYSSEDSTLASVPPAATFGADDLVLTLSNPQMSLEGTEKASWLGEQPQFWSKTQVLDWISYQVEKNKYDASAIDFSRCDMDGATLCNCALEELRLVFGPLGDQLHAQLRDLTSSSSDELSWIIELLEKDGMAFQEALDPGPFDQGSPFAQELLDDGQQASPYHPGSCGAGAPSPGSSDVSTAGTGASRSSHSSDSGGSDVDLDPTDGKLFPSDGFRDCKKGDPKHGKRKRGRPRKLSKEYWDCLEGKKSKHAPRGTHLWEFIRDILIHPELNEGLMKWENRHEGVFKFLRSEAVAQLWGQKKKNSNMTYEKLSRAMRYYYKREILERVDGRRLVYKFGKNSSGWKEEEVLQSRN
# Procedure, shortened: as §1
# [18] = biological target: CRX (Homo sapiens, UniProt O43186 1-299); details: protein: recombinant; tags: N-terminal GST; dsDNA, one strand shown
# Procedure, shortened: as §1
# [19] = biological target: ETV1 (Homo sapiens, UniProt P50549 1-477); details: protein: recombinant; tags: N-terminal GST; dsDNA, one strand shown
# Procedure, shortened: as §1
# Sequence of ELF4 (Q99607 whole entry): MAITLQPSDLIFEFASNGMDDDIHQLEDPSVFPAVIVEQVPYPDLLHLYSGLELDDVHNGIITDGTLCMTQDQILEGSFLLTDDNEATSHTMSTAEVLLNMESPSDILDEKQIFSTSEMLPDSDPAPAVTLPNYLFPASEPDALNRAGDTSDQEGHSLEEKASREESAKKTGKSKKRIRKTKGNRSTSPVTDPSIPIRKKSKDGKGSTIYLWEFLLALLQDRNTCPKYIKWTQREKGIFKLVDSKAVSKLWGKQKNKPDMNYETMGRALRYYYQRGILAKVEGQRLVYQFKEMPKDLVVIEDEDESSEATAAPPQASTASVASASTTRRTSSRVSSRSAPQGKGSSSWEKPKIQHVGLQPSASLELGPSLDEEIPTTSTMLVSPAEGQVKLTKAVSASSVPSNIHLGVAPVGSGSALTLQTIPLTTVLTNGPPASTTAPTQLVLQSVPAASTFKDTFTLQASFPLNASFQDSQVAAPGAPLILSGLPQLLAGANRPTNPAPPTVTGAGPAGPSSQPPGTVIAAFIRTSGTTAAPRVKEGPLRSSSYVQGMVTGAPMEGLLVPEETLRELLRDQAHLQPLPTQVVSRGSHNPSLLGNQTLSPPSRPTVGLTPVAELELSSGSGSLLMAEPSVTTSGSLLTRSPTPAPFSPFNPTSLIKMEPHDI
# Sequence of CRX (O43186 whole entry): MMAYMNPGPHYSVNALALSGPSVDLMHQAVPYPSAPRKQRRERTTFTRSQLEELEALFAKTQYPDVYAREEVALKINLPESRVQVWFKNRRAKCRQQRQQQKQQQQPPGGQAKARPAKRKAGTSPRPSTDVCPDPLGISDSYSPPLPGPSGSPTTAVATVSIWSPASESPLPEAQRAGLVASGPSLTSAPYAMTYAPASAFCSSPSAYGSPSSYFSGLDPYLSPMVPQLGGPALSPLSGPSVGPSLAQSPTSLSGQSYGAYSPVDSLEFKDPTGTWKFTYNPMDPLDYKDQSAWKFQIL
# Sequence of SPIB (Q01892 whole entry): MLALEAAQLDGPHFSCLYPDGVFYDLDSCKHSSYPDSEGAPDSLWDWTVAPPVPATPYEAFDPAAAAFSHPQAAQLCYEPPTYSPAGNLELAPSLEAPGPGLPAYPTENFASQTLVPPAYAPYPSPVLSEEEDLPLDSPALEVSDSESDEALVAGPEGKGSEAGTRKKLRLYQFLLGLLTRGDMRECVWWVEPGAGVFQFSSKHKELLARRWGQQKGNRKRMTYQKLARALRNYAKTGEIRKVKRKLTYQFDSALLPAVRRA
# Sequence of ETV5 (P41161 whole entry): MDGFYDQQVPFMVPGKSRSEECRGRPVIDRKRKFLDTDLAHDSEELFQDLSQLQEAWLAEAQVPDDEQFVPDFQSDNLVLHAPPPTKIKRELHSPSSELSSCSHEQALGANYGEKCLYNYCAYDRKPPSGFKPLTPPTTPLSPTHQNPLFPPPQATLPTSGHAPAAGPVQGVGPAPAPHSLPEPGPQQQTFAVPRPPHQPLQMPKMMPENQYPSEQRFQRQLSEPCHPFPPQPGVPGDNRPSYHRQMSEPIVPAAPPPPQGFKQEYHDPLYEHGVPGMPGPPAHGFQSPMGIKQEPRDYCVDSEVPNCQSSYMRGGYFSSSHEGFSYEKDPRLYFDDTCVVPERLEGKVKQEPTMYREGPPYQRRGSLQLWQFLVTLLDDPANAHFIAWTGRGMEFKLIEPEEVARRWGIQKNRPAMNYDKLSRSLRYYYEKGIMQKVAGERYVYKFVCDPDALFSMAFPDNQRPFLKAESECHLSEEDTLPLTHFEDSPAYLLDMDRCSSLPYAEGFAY
# Sequence of HSF1 (Q00613 whole entry): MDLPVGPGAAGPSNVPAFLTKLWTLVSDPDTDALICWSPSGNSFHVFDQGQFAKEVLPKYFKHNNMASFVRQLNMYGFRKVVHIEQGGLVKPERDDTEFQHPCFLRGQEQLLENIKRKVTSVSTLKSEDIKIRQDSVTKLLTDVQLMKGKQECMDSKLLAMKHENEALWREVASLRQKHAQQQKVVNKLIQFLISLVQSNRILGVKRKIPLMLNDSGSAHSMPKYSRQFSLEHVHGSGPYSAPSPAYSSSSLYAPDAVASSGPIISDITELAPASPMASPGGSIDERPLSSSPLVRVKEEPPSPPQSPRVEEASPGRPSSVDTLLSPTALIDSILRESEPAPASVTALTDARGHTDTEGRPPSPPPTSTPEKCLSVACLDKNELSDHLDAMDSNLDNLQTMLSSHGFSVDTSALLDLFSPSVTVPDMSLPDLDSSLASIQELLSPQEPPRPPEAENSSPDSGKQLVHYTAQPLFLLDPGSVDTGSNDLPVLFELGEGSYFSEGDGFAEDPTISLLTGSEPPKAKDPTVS
# Sequence of ELF1 (P32519 whole entry): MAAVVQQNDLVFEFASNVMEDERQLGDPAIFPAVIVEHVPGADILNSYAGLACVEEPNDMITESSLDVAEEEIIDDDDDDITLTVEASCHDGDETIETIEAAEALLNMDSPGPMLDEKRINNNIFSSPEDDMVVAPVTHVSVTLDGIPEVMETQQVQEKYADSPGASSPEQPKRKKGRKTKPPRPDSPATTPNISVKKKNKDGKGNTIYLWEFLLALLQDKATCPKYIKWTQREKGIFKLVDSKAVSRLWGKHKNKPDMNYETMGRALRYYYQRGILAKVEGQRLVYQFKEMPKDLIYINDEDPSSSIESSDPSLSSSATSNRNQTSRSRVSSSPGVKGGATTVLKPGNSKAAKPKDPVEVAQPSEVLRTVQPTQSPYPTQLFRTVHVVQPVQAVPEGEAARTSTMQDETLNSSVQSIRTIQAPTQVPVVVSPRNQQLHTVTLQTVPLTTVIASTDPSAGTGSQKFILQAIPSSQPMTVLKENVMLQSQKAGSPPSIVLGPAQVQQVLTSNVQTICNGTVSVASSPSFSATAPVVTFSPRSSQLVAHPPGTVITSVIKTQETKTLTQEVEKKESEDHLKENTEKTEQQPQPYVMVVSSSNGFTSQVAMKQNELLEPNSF
# Sequence of ETV1 (P50549 whole entry): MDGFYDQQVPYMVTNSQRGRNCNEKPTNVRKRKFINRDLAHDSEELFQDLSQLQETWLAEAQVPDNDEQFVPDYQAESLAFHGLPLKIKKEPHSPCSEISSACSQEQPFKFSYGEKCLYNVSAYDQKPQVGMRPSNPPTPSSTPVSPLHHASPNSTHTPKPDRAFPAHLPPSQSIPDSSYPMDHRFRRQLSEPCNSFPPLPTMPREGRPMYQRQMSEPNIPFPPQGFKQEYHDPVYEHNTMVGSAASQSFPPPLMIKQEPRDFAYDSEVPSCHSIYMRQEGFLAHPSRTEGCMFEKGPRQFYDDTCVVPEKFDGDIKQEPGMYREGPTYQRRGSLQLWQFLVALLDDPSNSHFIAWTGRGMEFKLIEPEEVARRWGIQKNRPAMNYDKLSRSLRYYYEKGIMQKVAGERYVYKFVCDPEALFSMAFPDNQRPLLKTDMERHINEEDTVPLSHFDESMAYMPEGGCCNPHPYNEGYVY
sequence,measurement,setting,value
CTCATT,binding signal,[1],"1.45 fold enrichment (6-mer frequency, TF over GST control)"
same,binding signal,[2],"1.32 fold enrichment (6-mer frequency, TF over GST control)"
same,binding signal,[3],"1.44 fold enrichment (6-mer frequency, TF over GST control)"
same,binding signal,[4],"1.38 fold enrichment (6-mer frequency, TF over GST control)"
same,binding signal,[5],"1.55 fold enrichment (6-mer frequency, TF over GST control)"
same,binding signal,[6],"1.57 fold enrichment (6-mer frequency, TF over GST control)"
same,binding signal,[7],"1.82 fold enrichment (6-mer frequency, TF over GST control)"
same,binding signal,[8],"1.61 fold enrichment (6-mer frequency, TF over GST control)"
same,binding signal,[9],"1.12 fold enrichment (6-mer frequency, TF over GST control)"
same,binding signal,[10],"1.44 fold enrichment (6-mer frequency, TF over GST control)"
same,binding signal,[11],"1.41 fold enrichment (6-mer frequency, TF over GST control)"
same,binding signal,[12],"1.36 fold enrichment (6-mer frequency, TF over GST control)"
same,binding signal,[13],"1.29 fold enrichment (6-mer frequency, TF over GST control)"
same,binding signal,[14],"1.52 fold enrichment (6-mer frequency, TF over GST control)"
same,binding signal,[15],"1.63 fold enrichment (6-mer frequency, TF over GST control)"
same,binding signal,[16],"1.49 fold enrichment (6-mer frequency, TF over GST control)"
same,binding signal,[17],"1.35 fold enrichment (6-mer frequency, TF over GST control)"
same,binding signal,[18],"1.45 fold enrichment (6-mer frequency, TF over GST control)"
same,binding signal,[19],"1.52 fold enrichment (6-mer frequency, TF over GST control)"
